Results: PubChem BioAssay AID1159580 (chemical genetic matrix, 2015)
“And” between values parts separate entries of the source, which are not always exact repeats. Equal values may be shown once. In all, about 5,500 compounds went through this assay and about 2,000 (36%) were called active. Inconclusive results (about 18%) are left out. No stated cut-off is given here; in the data, active means normalized growth mostly below about 0.91 (no sharp cut-off); inconclusive means no clear call, values can overlap the other calls; inactive means mostly above about 0.92. This is one part of the list.

Experiment: chemical genetic growth profiling, strain panel (AID 1159580);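 further: tested at 20 µM; growth read once vehicle control cultures reached saturation at 30 °C; 1 = growth at the plate median or of vehicle wells; lower values mean less growth of the strain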
Conditions: S. cerevisiae deletion strains, growth OD

Measured: normalized growth

CC1(C)C2CC(=O)O[C@@]3(C)C4=CC(=O)O[C@@H](c5ccoc5)[C@]4(C)CCC3[C@@]2(C)C=C[C@H]1O (stereo partly drawn)
inactive: locus YAL013W, strain DEP1, active compounds read low 0.997 | locus YAL021C, strain ccr4, active compounds read low 0.993 | locus YAL026C, strain drs2, active compounds read low 0.98 | locus YAL030W, strain snc1, active compounds read low 0.978 | locus YBL061C, strain skt5, active compounds read low 0.986 | locus YBR009C, strain hhf1, active compounds read low 0.991 | locus YBR021W, strain FUR4, active compounds read low 1.01 | locus YBR023C, strain chs3, active compounds read low 0.97 | locus YBR171W, strain sec66, active compounds read low 0.966 | locus YBR229C, strain ROT2, active compounds read low 1.01 | locus YBR231C, strain swc5, active compounds read low 0.985 | locus YBR279W, strain paf1, active compounds read low 0.985 | locus YCL011C, strain gbp2, active compounds read low 0.967 | locus YCL016C, strain dcc1, active compounds read low 1.01 | locus YCL029C, strain bik1, active compounds read low 0.989 | locus YCL061C, strain MRC1, active compounds read low 0.999 | locus YCL069W, strain vba3, active compounds read low 0.971 | locus YCR088W, strain abp1, active compounds read low 0.974 | locus YDL005C, strain med2, active compounds read low 0.975 | locus YDL035C, strain GPR1, active compounds read low 1.03 | locus YDL040C, strain nat1, active compounds read low 0.974 | locus YDL074C, strain BRE1, active compounds read low 1.01 | locus YDL101C, strain DUN1, active compounds read low 0.999 | locus YDL134C, strain PPH21, active compounds read low 1.01 | locus YDL185W, strain tfp1, active compounds read low 0.999 | locus YDL192W, strain arf1, active compounds read low 0.988 | locus YDR001C, strain nth1, active compounds read low 0.99 | locus YDR069C, strain doa4, active compounds read low 0.98 | locus YDR101C, strain arx1, active compounds read low 1 | locus YDR137W, strain rgp1, active compounds read low 1.01 | locus YDR159W, strain sac3, active compounds read low 0.953 | locus YDR162C, strain NBP2, active compounds read low 0.998 | locus YDR195W, strain ref2 0.961 | locus YDR297W, strain sur2, active compounds read low 0.983 | locus YDR318W, strain mcm21, active compounds read low 0.989 | locus YDR334W, strain swr1, active compounds read low 0.981 | locus YDR335W, strain msn5, active compounds read low 0.979 | locus YDR388W, active compounds read low 0.99 | locus YDR392W, strain spt3, active compounds read low 0.984 | locus YDR502C, strain sam2, active compounds read low 0.998 | locus YEL003W, strain gim4, active compounds read low 0.978 | locus YEL037C, strain rad23, active compounds read low 0.984 | locus YEL061C, strain CIN8 (second series), active compounds read low 0.972 | locus YER015W, strain faa2, active compounds read low 0.975 | locus YER016W, strain bim1, active compounds read low 0.988 | locus YER110C, active compounds read low 0.983 | locus YER111C, strain swi4, active compounds read low 0.975 | locus YER155C, strain BEM2 (second series), active compounds read low 1 | locus YER155C, strain BEM2, active compounds read low 1.01 | locus YER167W, strain BCK2, active compounds read low 1.02 | locus YFR010W, strain ubp6, active compounds read low 0.971 | locus YGL078C, strain dbp3, active compounds read low 0.982 | locus YGL086W, strain mad1, active compounds read low 0.988 | locus YGL167C, strain pmr1, active compounds read low 0.989 | locus YGL173C, strain kem1, active compounds read low 0.98 | locus YGL227W, strain vid30, active compounds read low 0.98 | locus YGL240W, strain doc1, active compounds read low 0.968 | locus YGL248W, strain PDE1, active compounds read low 1 | locus YGL253W, strain hxk2, active compounds read low 0.948 | locus YGR078C, strain PAC10, active compounds read low 1 | locus YGR135W, strain pre9, active compounds read low 0.969 | locus YGR252W, strain gcn5, active compounds read low 0.97 | locus YHR013C, strain ard1, active compounds read low 0.973 | locus YHR027C, strain rpn1, active compounds read low 0.983 | locus YHR030C, strain SLT2, active compounds read low 1.01 and 0.99 | locus YHR079C, strain IRE1 (second series), active compounds read low 0.988 | locus YHR079C, strain IRE1, active compounds read low 0.987 | locus YHR094C, strain hxt1, active compounds read low 0.987 | locus YHR129C, strain ARP1, active compounds read low 1.01 | locus YHR142W, strain chs7, active compounds read low 0.964 | locus YHR200W, strain rpn10, active compounds read low 0.989 | locus YIL066C, strain RNR3, active compounds read low 1.02 | locus YIL073C, strain SPO22, active compounds read low 0.988 | locus YIL125W, strain kgd1, active compounds read low 0.991 | locus YIR030C, strain dcg1, active compounds read low 0.975 | locus YJL092W, strain hpr5, active compounds read low 0.971 | locus YJL095W, strain BCK1 (second series), active compounds read low 0.982 | locus YJL095W, strain BCK1, active compounds read low 0.986 and 0.978 | locus YJL115W, strain asf1, active compounds read low 0.987 | locus YJL129C, strain trk1, active compounds read low 0.956 | locus YJL134W, strain LCB3, active compounds read low 1.01 | locus YJL154C, strain vps35, active compounds read low 0.99 | locus YJL164C, strain tpk1, active compounds read low 1.01 | locus YJL166W, strain qcr8, active compounds read low 0.98 | locus YJL168C, strain set2, active compounds read low 0.98 | locus YJL187C, strain SWE1 (second series), active compounds read low 0.997 | locus YJL187C, strain SWE1, active compounds read low 0.983 | locus YJR043C, strain POL32, active compounds read low 1.03 | locus YJR066W, strain TOR1, active compounds read low 0.946 | locus YKL009W, strain mrt4, active compounds read low 0.985 | locus YKL068W, active compounds read low 1 | locus YKL085W, strain MDH1 (second series), active compounds read low 0.993 | locus YKL085W, strain MDH1, active compounds read low 0.993 | locus YKL160W, strain elf1, active compounds read low 1.02 | locus YKR001C, strain vps1, active compounds read low 0.997 | locus YKR026C, strain gcn3, active compounds read low 0.977 | locus YKR091W, strain srl3, active compounds read low 0.983 | locus YLL001W, strain dnm1, active compounds read low 1 | locus YLL026W, active compounds read low 0.971 | locus YLL041C, strain sdh2, active compounds read low 0.976 | locus YLR027C, strain aat2, active compounds read low 0.968 | locus YLR039C, strain RIC1, active compounds read low 0.952 | locus YLR058C, strain SHM2, active compounds read low 1.01 | locus YLR102C, strain apc9, active compounds read low 0.982 | locus YLR113W, strain HOG1, active compounds read low 0.969 | locus YLR221C, strain rsa3, active compounds read low 0.975 | locus YLR258W, strain gsy2, active compounds read low 0.98 | locus YLR262C, strain YPT6 (second series), active compounds read low 1.01 | locus YLR268W, strain sec22, active compounds read low 1.01 | locus YLR320W, strain mms22, active compounds read low 0.993 | locus YLR330W, strain CHS5, active compounds read low 1.01 | locus YLR342W, strain FKS1, active compounds read low 0.977 | locus YLR357W, strain rsc2, active compounds read low 1 | locus YLR370C, strain arc18, active compounds read low 0.958 | locus YLR371W, strain rom2, active compounds read low 0.992 | locus YLR384C, strain iki3, active compounds read low 0.986 | locus YLR418C, strain cdc73, active compounds read low 0.955 | locus YML016C, strain PPZ1, active compounds read low 1.01 | locus YML032C, strain rad52, active compounds read low 1 | locus YML120C, strain ndi1, active compounds read low 0.959 | locus YML124C, strain tub3, active compounds read low 0.983 | locus YMR058W, strain fet3, active compounds read low 0.986 | locus YMR078C, strain ctf18, active compounds read low 0.985 | locus YMR125W, strain sto1, active compounds read low 0.993 | locus YMR129W, active compounds read low 0.992 | locus YMR205C, strain PFK2, active compounds read low 1.04 | locus YMR223W, strain ubp8, active compounds read low 0.971 | locus YMR231W, strain pep5, active compounds read low 0.948 | locus YMR263W, strain SAP30, active compounds read low 1.02 | locus YMR307W, strain GAS1, active compounds read low 0.922 | locus YNL067W, strain RPL9B, active compounds read low 0.999 | locus YNL071W, strain lat1, active compounds read low 0.987 | locus YNL153C, strain GIM3, active compounds read low 1 | locus YNL183C, strain NPR1, active compounds read low 0.962 | locus YNL209W, strain ssb2, active compounds read low 1.01 | locus YNL233W, strain BNI4, active compounds read low 0.992 | locus YNL248C, strain rpa49, active compounds read low 0.98 | locus YNL250W, strain rad50, active compounds read low 0.984 | locus YNL271C, strain bni1, active compounds read low 0.995 | locus YNL298W, strain CLA4, active compounds read low 1 | locus YNL307C, strain MCK1, active compounds read low 0.991 | locus YNL322C, strain KRE1 (second series), active compounds read low 0.962 | locus YNR049C, strain mso1, active compounds read low 0.981 | locus YNR052C, strain pop2, active compounds read low 0.983 | locus YOL006C, strain TOP1, active compounds read low 1.03 | locus YOL012C, strain htz1 0.912 | locus YOL147C, strain pex11, active compounds read low 0.989 | locus YOR001W, strain rrp6, active compounds read low 0.95 | locus YOR061W, strain CKA2, active compounds read low 1.01 | locus YOR069W, strain VPS5, active compounds read low 1 | locus YOR070C, strain gyp1, active compounds read low 0.984 | locus YOR080W, strain dia2, active compounds read low 0.963 | locus YOR083W, strain WHI5, active compounds read low 1.02 | locus YOR106W, strain vam3, active compounds read low 0.989 | locus YOR136W, strain idh2, active compounds read low 0.998 | locus YOR144C, strain elg1, active compounds read low 0.993 | locus YOR184W, strain ser1, active compounds read low 1.02 | locus YOR231W, strain MKK1, active compounds read low 0.998 | locus YOR265W, strain rbl2, active compounds read low 0.966 | locus YOR270C, strain vph1, active compounds read low 0.951 | locus YOR290C, strain snf2, active compounds read low 0.974 | locus YOR316C, strain cot1, active compounds read low 0.981 | locus YPL051W, strain arl3, active compounds read low 0.987 | locus YPL078C, strain atp4, active compounds read low 1.01 | locus YPL106C, strain sse1, active compounds read low 1.02 | locus YPL240C, strain hsp82, active compounds read low 0.967 | locus YPL241C, strain CIN2, active compounds read low 1.01 | locus YPL256C, strain CLN2, active compounds read low 0.967 | locus YPR119W, strain clb2, active compounds read low 0.981 | locus YPR141C, strain kar3, active compounds read low 0.987 | locus YPR163C, strain tif3, active compounds read low 0.994 | locus YPR167C, strain met16, active compounds read low 0.983 | strain wtn01, active compounds read low 1.02
